Measurements from PubChem BioAssay (EPA / NIEHS).
Several values for one entry are separate records, joined by “and”; a condition that tells them apart may be missing. Equal values may be shown once. Results filed as inconclusive are left out. Some structures have more than one record in an assay (separate samples or runs), and their calls can disagree. Activity calls are given as the source filed them. How the source made its calls, unless noted: active means hit-call score of the fitted dose curve at least 0.9, where 1 is the maximum; inconclusive means response in the unintended direction; inactive means score below 0.9.

How the values were obtained:
[1] = molecular target: Peroxisome proliferator-activated receptor gamma (Homo sapiens) (UniProt P37231); experiment: OT_PPARg_PPARgSRC1_0480: Odyssey Thera (OT) 8-hour Protein-Complementation Assay for Peroxisome Proliferator-activated Receptor Gamma / SRC-1 Co-activator (AID 2283387);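 further: nuclear to cytoplasmic split Venus YFP fluorescence ratio reporting PPARg SRC-1 interaction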
Chain of Peroxisome proliferator-activated receptor gamma (Homo sapiens) (P37231 whole entry, looked up, the tested form may be a part): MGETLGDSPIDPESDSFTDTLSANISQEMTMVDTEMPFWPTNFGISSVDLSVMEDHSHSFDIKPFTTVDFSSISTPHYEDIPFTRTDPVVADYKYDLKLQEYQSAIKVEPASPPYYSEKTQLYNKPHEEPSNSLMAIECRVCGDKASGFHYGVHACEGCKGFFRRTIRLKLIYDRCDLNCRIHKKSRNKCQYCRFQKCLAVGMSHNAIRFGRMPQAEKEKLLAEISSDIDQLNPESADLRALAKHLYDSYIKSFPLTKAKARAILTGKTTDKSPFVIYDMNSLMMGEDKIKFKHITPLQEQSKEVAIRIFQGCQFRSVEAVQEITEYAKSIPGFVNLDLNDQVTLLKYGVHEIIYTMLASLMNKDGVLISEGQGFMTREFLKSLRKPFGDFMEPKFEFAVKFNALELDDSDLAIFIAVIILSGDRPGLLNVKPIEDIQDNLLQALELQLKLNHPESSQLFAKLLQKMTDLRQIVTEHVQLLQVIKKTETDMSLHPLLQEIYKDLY
Summary of the method: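 Read-out: 488 nm N/C fluorescence ratio from complemented Venus YFP fragments, ≥350 cells per image, gain-of-signal fitted against DMSO baseline. Fusions of PPARg/SRC-1 with IFP1/IFP2 expressed transiently in HEK293T; compounds applied 8 h.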

[2] = molecular target: Peroxisome proliferator-activated receptor gamma (Homo sapiens) (UniProt P37231); experiment: OT_PPARg_PPARgSRC1_1440: Odyssey Thera (OT) 24-hour Protein-Complementation Assay for Peroxisome Proliferator-activated Receptor Gamma/ SRC-1 Co-activator (AID 2283388);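 further: nuclear to cytoplasmic ratio of reconstituted Venus YFP fluorescence in fixed imaged cells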
Summary of the method: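 Readout: nuclear-to-cytoplasmic 488 nm fluorescence ratio, ≥350 cells per image, 8 images per well, after 24 h compound exposure of HEK293T expressing PPARg/SRC-1 split-YFP fusions. Activity fitted in positive direction against DMSO.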

[3] = read-out: Fatty acid synthase (Homo sapiens) (UniProt P49327); experiment: LTEA_HepaRG_FASN: Life Technologies and Expression Analysis (LTEA) Assay for Fatty Acid Synthase (FASN) using HepaRG (AID 2283448; active means hit-call score of the fitted dose curve at least 0.9, where 1 is the maximum; inactive means score below 0.9); details: mRNA level, 48 h; actives raise or lower the signal
Summary of the method: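 Differentiated human HepaRG cells were exposed for 48 h in serum-free induction medium to eight half-log concentrations up to 100 uM in 0.5% DMSO, in duplicate. FASN mRNA was quantified by TaqMan qRT-PCR, normalized to ACTB/GAPDH/POLR2A, and fitted bidirectionally against DMSO.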

[4] = read-out: Cyclin D2 (CCND2), CCND2 (gene 894); experiment: LTEA_HepaRG_CCND2: Life Technologies and Expression Analysis (LTEA) Assay for Cyclin D2 (CCND2) using HepaRG (AID 2283449; active means hit-call score of the fitted dose curve at least 0.9, where 1 is the maximum; inactive means score below 0.9); details: mRNA level, 48 h; actives raise or lower the signal
Summary of the method: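 Read-out is CCND2 mRNA level measured by qRT-PCR in human HepaRG liver cells and normalised to three housekeeping genes. Chemicals were applied for 48 h at up to 100 uM, with gain or loss fitted relative to 0.5% DMSO.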

[5] = read-out: Cyclin Dependent Kinase Inhibitor 1A (CDKN1A), CDKN1A (gene 1026); experiment: LTEA_HepaRG_CDKN1A: Life Technologies and Expression Analysis (LTEA) Assay for Cyclin Dependent Kinase Inhibitor 1A (CDKN1A) using HepaRG (AID 2283450; active means hit-call score of the fitted dose curve at least 0.9, where 1 is the maximum; inactive means score below 0.9); details: mRNA level, 48 h; actives raise or lower the signal
Summary of the method: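 HepaRG, 48 h dosing, 8-pt half-log series from 100 uM top, 0.5% DMSO vehicle, duplicates. Readout: TaqMan qRT-PCR of CDKN1A transcript, housekeeping-normalized (ACTB, GAPDH, POLR2A). Up/down curve fit relative to DMSO.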

[6] = molecular target: Bile acid receptor (Homo sapiens) (UniProt Q96RI1); experiment: OT_FXR_FXRSRC1_0480: Odyssey Thera (OT) 8-hour HEK293T Protein-Complementation Assay for Farnesoid X receptor/SRC-1 Co-activator (AID 2283383)
Chain of Bile acid receptor (Homo sapiens) (Q96RI1 whole entry, looked up, the tested form may be a part): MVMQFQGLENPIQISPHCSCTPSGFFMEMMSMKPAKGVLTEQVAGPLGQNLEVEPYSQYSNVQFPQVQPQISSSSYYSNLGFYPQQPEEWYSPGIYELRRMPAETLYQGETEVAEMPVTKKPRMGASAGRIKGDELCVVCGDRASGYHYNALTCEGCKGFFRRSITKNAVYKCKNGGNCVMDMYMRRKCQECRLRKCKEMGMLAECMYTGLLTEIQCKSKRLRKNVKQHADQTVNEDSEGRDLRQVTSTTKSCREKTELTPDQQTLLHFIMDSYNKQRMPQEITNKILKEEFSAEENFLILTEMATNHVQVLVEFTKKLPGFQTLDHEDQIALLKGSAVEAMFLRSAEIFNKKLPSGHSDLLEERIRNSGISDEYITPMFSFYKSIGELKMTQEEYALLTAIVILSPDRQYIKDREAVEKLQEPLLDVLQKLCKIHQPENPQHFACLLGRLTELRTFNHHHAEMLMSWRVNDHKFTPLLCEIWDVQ
Summary of the method: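 HEK293T cells expressing FXR and SRC-1 fused to reporter fragments were dosed with compound for 8 h; fluorescence from the reconstituted reporter marked co-activator recruitment. Gain of signal was fitted against the DMSO baseline.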

[7] = CEETOX_H295R_11DCORT: CeeTox H295R High-throughput Steroidogenesis Assay for 11-Deoxycortisol (11DCORT) (AID 2283432; active means hit-call score of the fitted dose curve at least 0.9, where 1 is the maximum; inactive means score below 0.9); details: actives raise or lower the signal
Summary of the method: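 H295R cells; 10 uM forskolin prestim 48 h; compound in 0.1% DMSO 48 h; media extracted with MTBE; 11-deoxycortisol by LC-MS/MS, 7-point standard curve; gain/loss vs DMSO baseline; viability by MTT in same wells.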

[8] = CEETOX_H295R_OHPREG: CeeTox H295R High-throughput Steroidogenesis Assay for OH-Pregnenolone (OHPREG) (AID 2283434; active means hit-call score of the fitted dose curve at least 0.9, where 1 is the maximum; inactive means score below 0.9); details: actives raise or lower the signal
Summary of the method: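 Hormone levels in spent medium were measured by tandem mass spectrometry following liquid-liquid extraction. Cells (H295R) had been forskolin-stimulated (10 uM, 48 h) before a 48 h chemical exposure at 0.1% DMSO, with activity fitted in both directions against DMSO.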

[9] = CEETOX_H295R_OHPROG: CeeTox H295R High-throughput Steroidogenesis Assay for OH-Progesterone (OHPROG) (AID 2283435; active means hit-call score of the fitted dose curve at least 0.9, where 1 is the maximum; inactive means score below 0.9); details: actives raise or lower the signal
Summary of the method: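 H295R human adrenal cells were prestimulated 48 h with 10 uM forskolin, then exposed 48 h to test chemical (0.1% DMSO final). 17alpha-hydroxyprogesterone in medium was measured by HPLC-MS/MS after MTBE extraction; bidirectional fitting vs DMSO.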

[10] = CEETOX_H295R_ANDR: CeeTox H295R High-throughput Steroidogenesis Assay for Androstenedione (ANDR) (AID 2283436; active means hit-call score of the fitted dose curve at least 0.9, where 1 is the maximum; inactive means score below 0.9); details: actives raise or lower the signal
Summary of the method: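 Read-out is androstenedione secreted into medium, measured by tandem mass spectrometry after liquid-liquid extraction. Cells were H295R, dosed for 48 h per modified OECD 456; activity fitted in both directions relative to DMSO.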

[11] = CEETOX_H295R_CORTIC: CeeTox H295R High-throughput Steroidogenesis Assay for Corticosterone (CORTIC) (AID 2283437; active means hit-call score of the fitted dose curve at least 0.9, where 1 is the maximum; inactive means score below 0.9;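 further: corticosterone secreted into medium quantified by mass spectrometry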); details: actives raise or lower the signal
Summary of the method: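 Corticosterone secreted into medium is measured by reverse-phase HPLC with tandem MS following liquid-liquid extraction. Cells are forskolin-stimulated (10 uM, 48 h) before 48 h test exposure; activity fitted in both directions against DMSO.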

[12] = CEETOX_H295R_CORTISOL: CeeTox H295R High-throughput Steroidogenesis Assay for Cortisol (AID 2283438; active means hit-call score of the fitted dose curve at least 0.9, where 1 is the maximum; inactive means score below 0.9;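 further: cortisol secreted into medium quantified by LC-MS/MS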); details: actives raise or lower the signal
Summary of the method: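 H295R human adrenal cells were prestimulated 48 h with 10 uM forskolin, then exposed 48 h to test chemical (0.1% DMSO final). Medium cortisol was quantified by HPLC-MS/MS after MTBE extraction; bidirectional fitting relative to DMSO baseline.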

[13] = CEETOX_H295R_DOC: CeeTox H295R High-throughput Steroidogenesis Assay for DOC (AID 2283439; active means hit-call score of the fitted dose curve at least 0.9, where 1 is the maximum; inactive means score below 0.9); details: actives raise or lower the signal
Summary of the method: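 H295R adrenal cells prestimulated 48 h with 10 uM forskolin, then exposed 48 h to test chemical (0.1% DMSO final). Medium 11-deoxycorticosterone extracted with MTBE, quantified by HPLC-MS/MS; bidirectional fit versus DMSO baseline; MTT viability in same wells.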

[14] = CEETOX_H295R_PROG: CeeTox H295R High-throughput Steroidogenesis Assay for Progesterone (PROG) (AID 2283442; active means hit-call score of the fitted dose curve at least 0.9, where 1 is the maximum; inactive means score below 0.9;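 on AC50: human H295R adrenal cells primed with 10 µM forskolin before dosing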); details: actives raise or lower the signal
Summary of the method: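 Progesterone read-out: HPLC-MS/MS on MTBE extracts of conditioned medium after 48 h chemical exposure of forskolin-primed (10 uM, 48 h) H295R cells. Gain or loss of signal was fitted relative to DMSO baseline.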

[15] = read-out: Tumor necrosis factor receptor superfamily member 6 (Homo sapiens) (UniProt P25445); experiment: LTEA_HepaRG_FAS: Life Technologies and Expression Analysis (LTEA) Assay for Fas cell surface death receptor (FAS) using HepaRG (AID 2283447; active means hit-call score of the fitted dose curve at least 0.9, where 1 is the maximum; inactive means score below 0.9); details: mRNA level, 48 h; actives raise or lower the signal
Summary of the method: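 FAS transcript level was measured by TaqMan qRT-PCR against three housekeeping genes after 48 h chemical exposure. Cells were HepaRG, 0.5% DMSO vehicle, with a top concentration of 100 uM and half-log dilutions over eight points, in duplicate.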

[16] = molecular target: Retinoic acid receptor RXR-alpha (Homo sapiens) (UniProt P19793); experiment: OT_NURR1_NURR1RXRa_0480: Odyssey Thera (OT) 8-hour HEK293T Protein Complementation Assay for Nurr1/retinoid X receptor (RXR) (AID 2283385)
Chain of Retinoic acid receptor RXR-alpha (Homo sapiens) (P19793 whole entry, looked up, the tested form may be a part): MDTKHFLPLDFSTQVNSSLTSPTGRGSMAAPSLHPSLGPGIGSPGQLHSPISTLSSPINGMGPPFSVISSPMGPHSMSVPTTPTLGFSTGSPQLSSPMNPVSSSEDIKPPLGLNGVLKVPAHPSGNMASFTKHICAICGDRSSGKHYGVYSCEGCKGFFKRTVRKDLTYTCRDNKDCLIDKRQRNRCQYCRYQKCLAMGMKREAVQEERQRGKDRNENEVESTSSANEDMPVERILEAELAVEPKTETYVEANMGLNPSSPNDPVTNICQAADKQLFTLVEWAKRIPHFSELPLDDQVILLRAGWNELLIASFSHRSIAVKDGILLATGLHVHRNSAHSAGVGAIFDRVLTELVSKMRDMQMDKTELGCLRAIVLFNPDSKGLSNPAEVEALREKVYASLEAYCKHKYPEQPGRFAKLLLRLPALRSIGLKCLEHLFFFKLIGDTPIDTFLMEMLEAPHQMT
Summary of the method: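 HEK293T cells expressing Nurr1 and RXRα fused to reporter fragments were dosed with compound for 8 hours. Complex formation was read as fluorescence intensity and analysed as gain of signal against DMSO as baseline.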

[17] = molecular target: Retinoic acid receptor RXR-alpha (Homo sapiens) (UniProt P19793); experiment: OT_NURR1_NURR1RXRa_1440: Odyssey Thera (OT) 24-hour HEK293T Protein Complementation Assay for Nurr1/retinoid X receptor (RXR) (AID 2283386)
Summary of the method: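 HEK293T cells were dosed with compound and read 24 h later by fluorescence intensity in a protein-fragment complementation format, where Nurr1–RXRα interaction reconstitutes a split reporter. Activity was fitted as gain of signal relative to DMSO baseline.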

Measured: AC50

Chain of Fatty acid synthase (Homo sapiens) (P49327 whole entry, looked up): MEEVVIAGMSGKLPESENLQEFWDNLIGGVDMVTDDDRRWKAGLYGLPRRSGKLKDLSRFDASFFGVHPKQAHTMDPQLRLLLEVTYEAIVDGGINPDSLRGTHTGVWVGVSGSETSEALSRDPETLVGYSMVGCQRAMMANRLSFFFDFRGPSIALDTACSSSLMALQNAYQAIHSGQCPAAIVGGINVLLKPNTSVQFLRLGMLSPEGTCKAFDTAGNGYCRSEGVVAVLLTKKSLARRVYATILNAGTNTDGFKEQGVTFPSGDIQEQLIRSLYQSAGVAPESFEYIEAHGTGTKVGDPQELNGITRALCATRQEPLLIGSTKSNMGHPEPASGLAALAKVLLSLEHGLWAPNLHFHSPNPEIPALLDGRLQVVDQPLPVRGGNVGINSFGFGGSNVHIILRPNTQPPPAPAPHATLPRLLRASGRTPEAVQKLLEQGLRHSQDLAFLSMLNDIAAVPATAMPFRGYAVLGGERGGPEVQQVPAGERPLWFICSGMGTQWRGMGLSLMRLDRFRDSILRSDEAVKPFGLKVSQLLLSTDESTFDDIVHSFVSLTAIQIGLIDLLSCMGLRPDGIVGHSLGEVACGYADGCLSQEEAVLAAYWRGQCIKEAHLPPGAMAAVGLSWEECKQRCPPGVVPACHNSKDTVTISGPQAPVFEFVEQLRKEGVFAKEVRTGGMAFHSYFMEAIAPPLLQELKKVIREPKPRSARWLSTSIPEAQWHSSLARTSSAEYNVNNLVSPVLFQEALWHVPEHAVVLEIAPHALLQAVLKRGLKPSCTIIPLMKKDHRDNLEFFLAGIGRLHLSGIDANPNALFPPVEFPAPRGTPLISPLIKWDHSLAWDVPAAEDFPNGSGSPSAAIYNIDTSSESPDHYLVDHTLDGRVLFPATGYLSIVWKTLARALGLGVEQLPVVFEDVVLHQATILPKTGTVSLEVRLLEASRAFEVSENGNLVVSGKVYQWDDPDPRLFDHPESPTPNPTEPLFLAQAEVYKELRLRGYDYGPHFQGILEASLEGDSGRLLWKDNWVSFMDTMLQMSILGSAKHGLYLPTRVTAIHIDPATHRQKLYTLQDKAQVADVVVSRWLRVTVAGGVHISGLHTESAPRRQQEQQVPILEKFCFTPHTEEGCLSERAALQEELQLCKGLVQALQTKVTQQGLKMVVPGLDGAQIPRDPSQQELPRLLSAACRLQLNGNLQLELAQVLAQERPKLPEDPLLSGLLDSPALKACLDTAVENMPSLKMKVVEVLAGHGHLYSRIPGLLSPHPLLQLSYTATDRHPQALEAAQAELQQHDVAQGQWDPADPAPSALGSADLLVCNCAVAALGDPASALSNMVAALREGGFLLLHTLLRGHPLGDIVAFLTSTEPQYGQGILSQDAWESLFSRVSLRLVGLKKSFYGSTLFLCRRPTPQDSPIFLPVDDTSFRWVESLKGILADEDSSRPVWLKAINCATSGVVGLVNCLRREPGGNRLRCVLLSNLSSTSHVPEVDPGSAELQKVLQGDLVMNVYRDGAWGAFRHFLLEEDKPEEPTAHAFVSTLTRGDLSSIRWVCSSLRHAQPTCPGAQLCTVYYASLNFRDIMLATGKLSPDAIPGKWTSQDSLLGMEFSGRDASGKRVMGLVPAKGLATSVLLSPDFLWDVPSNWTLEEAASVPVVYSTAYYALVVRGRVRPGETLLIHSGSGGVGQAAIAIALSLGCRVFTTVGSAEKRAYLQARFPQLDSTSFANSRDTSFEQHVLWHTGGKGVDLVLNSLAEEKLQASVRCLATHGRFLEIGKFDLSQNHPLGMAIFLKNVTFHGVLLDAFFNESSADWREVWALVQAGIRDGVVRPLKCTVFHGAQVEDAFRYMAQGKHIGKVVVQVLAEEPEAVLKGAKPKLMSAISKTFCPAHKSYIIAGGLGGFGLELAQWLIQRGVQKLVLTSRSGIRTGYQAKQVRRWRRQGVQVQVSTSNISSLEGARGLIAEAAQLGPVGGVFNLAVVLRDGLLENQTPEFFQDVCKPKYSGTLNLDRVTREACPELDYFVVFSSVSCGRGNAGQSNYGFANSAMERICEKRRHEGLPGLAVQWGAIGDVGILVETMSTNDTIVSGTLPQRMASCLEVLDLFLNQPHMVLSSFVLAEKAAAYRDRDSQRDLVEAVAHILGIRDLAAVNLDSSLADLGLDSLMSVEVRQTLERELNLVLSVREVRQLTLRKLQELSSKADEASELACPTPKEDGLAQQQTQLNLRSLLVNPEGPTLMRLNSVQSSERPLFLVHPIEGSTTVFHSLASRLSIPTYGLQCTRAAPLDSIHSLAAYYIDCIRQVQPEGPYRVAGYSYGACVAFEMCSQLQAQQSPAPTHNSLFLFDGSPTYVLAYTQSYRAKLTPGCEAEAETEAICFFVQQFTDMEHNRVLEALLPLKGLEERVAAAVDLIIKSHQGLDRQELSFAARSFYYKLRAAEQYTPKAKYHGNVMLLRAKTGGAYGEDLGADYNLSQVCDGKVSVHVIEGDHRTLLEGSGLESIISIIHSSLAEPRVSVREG

CCCN(CCC)c1c([N+](=O)[O-])cc(S(N)(=O)=O)cc1[N+](=O)[O-]
inactive: [1] | [2] | [3] | [4] | [5]
active: [3] 94.6 µM and 74.2 µM | [5] 96.1 µM

CCCC1COC(Cn2cncn2)(c2ccc(Cl)cc2Cl)O1 (stereo not given)
active: [11] 0.357 µM | [12] 0.323 µM | [15] 72 µM | [3] 83.3 µM | [5] 33.2 µM
not listed: [4] | [16] | [17]
inactive: all other assays above

O=C(O)c1nc(Cl)ccc1Cl
inactive: [16] | [17] | [2] | [15] | [3] | [4] | [5]

COc1cnc(OC)n2nc(NS(=O)(=O)c3c(OCC(F)F)cccc3C(F)(F)F)nc12
inactive: [16] | [17] | [1] | [2] | [15] | [3] | [4] | [5]

CON(C)C(=O)Nc1ccc(Cl)c(Cl)c1
active: [3] 4.86 µM | [5] 85.8 µM
not listed: [6] | [10]
inactive: all other assays above

OC(c1ccc(Cl)cc1)(c1cncnc1)c1ccccc1Cl (stereo not given)
active: [15] 81 µM | [3] 87.3 µM | [5] 70.5 µM
inactive: [17] | [1] | [2] | [4]

O=C(O)COc1nc(Cl)c(Cl)cc1Cl
inactive: [6] | [16] | [17] | [1] | [2] | [15] | [3] | [4] | [5]

CCOC(=O)CC(SP(=S)(OC)OC)C(=O)OCC (stereo not given)
active: [9] 25.8 µM | [14] 21 µM
not listed: [3] | [6] | [16] | [17]
inactive: all other assays above
